Source: PubChem BioAssay (National Center for Advancing Translational Sciences (NCATS))
HT1080 IDH1KD tx: toxicity to HT-1080 IDH1 knockdown cells (counter line). actives 2% (n = 360,000). HT-1080 IDH1 knockdown viability, ATP luminescence, 48 h. AID 686971. Potency, µM (highest dose often 46.1 µM), for inactives: at the top dose activity, negative = toxicity, hits mostly cytotoxic;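 also: potency is read from the fitted curve at half-maximal effect; 0% = DMSO wells and -100% = cell-free medium wells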
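Luminescent ATP read-out (CellTiter-Glo, 10 min at room temperature) after 48 h compound exposure at 37 °C gave viability of IDH1-knockdown HT-1080 cells. Activity was normalised to DMSO and cell-free wells, then fitted as concentration-response curves.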
IL-1B inflam inh: inflammasome signaling inhibition, IL-1 beta readout | THP-1 LPS/ATP IL-1B secretion, AlphaLISA, 16 h; active compounds read low | activity change, % at 57.5 µM | actives 4.7% (n = 360,000); in the data active = activity change below about -50%; inconclusive = mostly about -30% to -49%
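THP-1 cells pretreated 1 hr with compounds (up to 57.5 uM final), then stimulated with LPS (250 ng/mL final) plus ATP (1.25 mM final); secreted IL-1B measured by AlphaLISA after 16 hr, decreased signal indicating inhibition.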
TDP1 cell CPT: growth inhibition of DT40 Tdp1-/-;hTDP1 cells with camptothecin (screen for TDP1 inhibitors); chicken DT40 Tdp1-/-;hTDP1 cells + 20 nM CPT, ATP luminescence, 48 h; Potency, µM (top dose mostly 46.2 µM), for inactives: top-dose activity change, negative = growth inhibition, hits mostly inhibitors; actives 12% (n = 420,000); AID 686979; also: potency is read from the fitted curve at half-maximal effect; nearly all actives have a fitted effect of over 55% in size
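Cell growth measured by CellTiter-Glo luminescence after a minimum 48 h, 37 C compound exposure with 20 nM CPT in Tdp1-knockout DT40 cells stably expressing hTDP1, seeded 400/well; qHTS titration format.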
HT1080NT lethal: kills 2HG-producing HT-1080-NT fibrosarcoma cells; actives 1.6% (n = 360,000); AID 686970; HT-1080-NT fibrosarcoma viability, CellTiter-Glo ATP luminescence, 48 h; Potency, µM (top dose mostly 46.1 µM), inactives show top-dose activity, negative = less viability, actives largely listed as cytotoxic;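 also: NT is the 2HG producing partner of a matched IDH1 knockdown line; potency is read from the fitted curve at half-maximal effect; 0% = DMSO-treated cells and -100% = media-only wells without cells; nearly all actives have a fitted effect of over 55% in size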
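HT-1080-NT; 750 cells/well; 5% FBS RPMI; 48 h compound, 37 degrees C; CellTiter-Glo luminescence; curve fitting and curve-class assignment.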
TDP1 cell noCPT: qHTS for Inhibitors of human tyrosyl-DNA phosphodiesterase 1 (TDP1): qHTS in cells in absence of CPT; DT40 Tdp1-/- hTDP1 cells, no CPT, ATP luminescence, 48 h; Potency, µM (titrated, usually from 46.2 µM), inactives show at the top dose activity change, negative = growth inhibition, hits mostly inhibitors; actives 15% (n = 420,000); AID 686978, 2013; also: potency is read from the fitted curve at half-maximal effect; nearly all actives have a fitted effect of over 55% in size
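Chicken DT40 Tdp1-/- cells stably complemented with human TDP1 were seeded at 400 cells/well with DMSO in place of 20 nM camptothecin. After compound pinning, cells grew at least 48 hr at 37 °C; viability read by CellTiter-Glo luminescence.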
An asterisk follows results filed as active; ? = inconclusive; nt = no result given; [ ] = remark or other dose. Shown are actives, neighbours in structure and some others; about 19% of the full set was active somewhere. Unless noted, calls follow the shape of the dose curve; as a rule, active = well fitted curve in the direction sought with a large enough effect; inconclusive = small, poorly fitted or top-dose-only effect, or another doubt; inactive = no such curve, though single readings can be large; an effect the other way counts as inactive or inconclusive. Unless noted, % is scaled to controls: 0 for no effect and ±100 for the full control effect.

SMILES	HT1080 IDH1KD tx	IL-1B inflam inh	TDP1 cell CPT	HT1080NT lethal	TDP1 cell noCPT
CCCCC(=O)N=c1sc2c(OC)ccc(OC)c2n1C	20.0%	-6.5	?	?	?
CC(C)NC(=O)C(=O)NCCC1CCCCN1S(=O)(=O)c1cccs1 (stereo not drawn)	18.5%	0.7	-13.1%	9.4%	5.2%
CCCCCNC(=O)C(CCc1ccccc1)n1c(=O)c(-c2ccccc2)nc2ccccc21 (stereo not drawn)	?	16.2	5.8µM*	-24.0%	5.8µM*
CC(C)c1cc(C(C)C)c(S(=O)(=O)NC(c2ccccn2)C23CC2C3)c(C(C)C)c1 (stereo not drawn)	?	22.2	?	?	16.4µM*
COc1cccc(C2=NS(=O)(=O)N(C)C(C(=O)Nc3ccccc3SC)=C2)c1	nt	nt	16.4µM*	nt	?
O=C(Oc1c(-c2ccccc2Cl)oc2ccccc2c1=O)c1ccc(Cl)cc1	17.7%	-1.1	?	10.0%	?
CSc1ccccc1NC(=O)C1=COCCO1	13.8%	-11.9	-11.1%	16.4%	22.8%
CN(C)CCNC(=O)c1cccc(-c2cnc3c(NC=O)cc(-c4ccc(S(C)(=O)=O)cc4)cn23)c1	1.6%	-4.7	7.5%	5.2%	6.6%
CNc1nc(Nc2ccc(C)cc2C)c2sccc2n1	?	0.0	13µM*	?	16.4µM*
COc1cccc(/C=N/Nc2nnc3c(n2)[nH]c2ccccc23)c1OC	5.0%	63.1	?	-0.5%	?
CC1CCC(NC(=O)COC(=O)c2n[nH]c(=O)c3ccccc23)CC1 (stereo not drawn)	0.5%	15.3	-19.4%	2.5%	0.9%
Cc1nc2ccccn2c1C(=O)NNS(=O)(=O)c1ccc(C(C)(C)C)cc1	-28.7%	1.9	8.2µM*	-9.0%	6.51µM*
Cc1cc(NNC(=O)c2cccc(C(F)(F)F)c2)nc2c1c(C)nn2C	?	-1.9	10.3µM*	?	5.8µM*
CC(C)C[C@H]1CNC(=S)N1C[C@H]1CCCN1C[C@H](Cc1ccc(O)cc1)N1C[C@H](Cc2ccc(O)cc2)N(CC2CCCCCC2)C1=S	13µM*	?	4.61µM*	11.6µM*	6.51µM*
O=Cc1nccc2ccccc12	-2.3%	-6.6	9.2µM*	-3.0%	6.51µM*
CCOc1ccc2oc(C(=O)N3CCCN(C)CC3)c(C)c2c1	6.2%	-5.3	-14.3%	-4.0%	?
COc1ccc(-c2cc(C(=O)N3CCN(c4ncccn4)CC3)c3ccccc3n2)c(OC)c1	0.0%	7.1	?	-12.9%	23.1µM*
Cn1cnnc1SCC(=O)c1ccco1	-10.9%	-9.5	-11.4%	-1.5%	-8.2%
O=C(NNC(=O)C1CC(=O)N(Cc2ccccc2)C1)c1ccc(F)cc1 (stereo not drawn)	1.3%	8.1	9.2%	4.8%	0.8%
O=C(CSc1nnc2scc(-c3ccccc3)n12)Nc1nsc(-c2ccc(Cl)cc2)n1	2.6%	33.5	16.4µM*	11.5%	20.6µM*
CCN(CC(=O)Nc1cccc(OC)c1)C(=O)C1CCN(C(=O)Nc2ccccc2)CC1	10.6%	2.4	-14.1%	5.3%	-11.0%
Cc1cc(Nc2sc(C(=O)c3ccc(F)cc3)c(N)c2C(=O)Nc2ccc(F)cc2)ccc1Cl	nt	nt	11.6µM*	nt	3.66µM*
CC(=O)C1=C(O)C(=O)N(c2ccc(S(N)(=O)=O)cc2)C1c1cccc([N+](=O)[O-])c1 (stereo not drawn)	-1.2%	30.7	-20.2%	1.4%	6.4%
CC1(C)CC(/C=C/c2ccccc2)=Nc2ccccc2N1	-11.5%	-62.4*	18.4µM*	-25.7%	20.6µM*
O=c1cc(-c2ccccc2O)oc2cc(O)ccc12	nt	nt	-14.8%	nt	-19.6%
SMILES	HT1080 IDH1KD tx	IL-1B inflam inh	TDP1 cell CPT	HT1080NT lethal	TDP1 cell noCPT
COc1ccc(CNCc2c(C(=O)O)c(C)n(Cc3ccccc3C)c2C)cc1OC	nt	nt	-11.9%	nt	-0.9%
Cc1ccc(CC(C(=O)O)C(C)C(=O)Nc2ccc(F)cc2)cc1 (stereo not drawn)	-2.9%	16.4	-3.8%	0.2%	4.0%
CCn1c2ccccc2c2cc(NC(=O)COc3ccccc3OC)ccc21	16.4µM*	27.0	5.17µM*	?	3.66µM*
C[C@]12CCC(=O)CC1CCC1C2CC[C@@]2(C)C1CC[C@@]21CCO1 (stereo partly drawn)	?	-12.2	?	?	20.6µM*
CCc1ccc(C(=O)C(C)OC(=O)Cc2n[nH]c(=O)c3ccccc23)cc1 (stereo not drawn)	13µM*	5.5	6.51µM*	?	7.31µM*
O=C(CCCN1C(=O)/C(=C/c2cccs2)SC1=S)NNC(=O)c1ccccc1O	?	0.0	20.6µM*	-0.8%	16.4µM*
Cc1ccc(OCc2ccc(C(=O)NCc3cccnc3)cc2)cc1C	18.4µM*	-53.8*	3.26µM*	?	5.17µM*
CC(C)[C@H](NC(=O)N1CCn2c1nc1ccccc12)C(=O)N1CCCCC1	-2.6%	11.3	-28.9%	-2.2%	-12.5%
CCN(CC)S(=O)(=O)c1ccc2c(c1)c(=O)c(C(=O)N1CCN(c3cc(C)ccc3C)CC1)cn2C	nt	nt	-18.3%	nt	?
CCS(=O)(=O)N1CCN(c2cc3c(cc2[N+](=O)[O-])n(C)c(=O)n3C)CC1	26.0%	8.3	2.0%	13.7%	?
Fc1ccccc1/C=C/c1ccc2ccccc2n1	-3.0%	7.6	?	-9.3%	?
COc1cccc(CNc2ncc(C(=O)Nc3cc(OC)c(OC)c(OC)c3)c(C)n2)c1	?	25.9	8.2µM*	?	9.2µM*
O=C(Nc1nc2cc3c(cc2s1)OCCO3)c1ccc([N+](=O)[O-])o1	?	-86.2*	8.2µM*	?	10.3µM*
COc1ccc(S(=O)(=O)N(CCO)c2ccccc2CN(C)C/C=C/c2ccc(Cl)cc2)cc1	nt	nt	11.6µM*	nt	14.6µM*
O=C(O)c1ccc(N/N=C/c2ccc3nccnc3c2)cc1	?	-9.5	11.6µM*	?	11.6µM*
CN1CCCc2ccccc21	nt	nt	-1.5%	nt	-13.6%
Cc1ccccc1-n1ncc(C(C)NC(=O)c2ccco2)c1C (stereo not drawn)	1.3%	19.9	-27.0%	-0.2%	-29.9%
CC(=O)Nc1ccc(S(=O)(=O)NCCS(=O)(=O)N2CCN(c3ccccc3)CC2)cc1	-12.2%	45.7	?	-20.2%	-15.9%
COc1cccc2c(=O)c(C(=O)NCCc3ccccc3)c[nH]c12	-28.8%	2.7	7.6%	-28.0%	?
O=C(COC(=O)c1n[nH]c2ccccc12)NC(=O)NC12CC3CC(CC(C3)C1)C2	-19.4%	28.5	13µM*	-12.6%	9.2µM*
O=c1c2cc(NC(=S)N3CCCC3)ccc2nc2n1CCCCC2	-0.4%	2.9	-10.9%	0.1%	-23.0%
